Results published in PubChem BioAssay.
Measured potencies and affinities stand elsewhere. Inconclusive results are not listed. Calls of active or inactive are those of the source.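 Rule for the calls, unless noted: active = a dose-response fit showing signal loss, with half-maximal concentration no higher than twice the top tested dose; inconclusive = flat fit between 30% and 70% signal loss, or poor fit; inactive = the rest.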

How the values were obtained:
[1] = Cryptococcus neoformans growth inhibition, dose response, Alamar Blue, cherry-picks (AID 686998;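 active = falling signal with fitted half-maximal potency no higher than twice the top valid tested dose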)
[2] = inducers of Cryptococcus neoformans cell lysis, dose response, AK release luminescence, cherry-picks (AID 687000;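 active = fitted dose curve reaches 40% lysis signal rise at or below the highest valid concentration tested for that sample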;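 note: luminescent detection of adenylate kinase leaking from lysed yeast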)
[3] = HepG2 cell cytotoxicity, dose response, cytotoxicity control, cherry-picks, set 2 (AID 687002)
[4] = HeLa cell cytotoxicity, dose response, cytotoxicity control, ATP luminescence, cherry-pick samples (AID 687004;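 active = a fitted half-maximal concentration no higher than twice the top valid tested dose, with signal falling as cells die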)

Measured: outcome

O=C(Nc1cccc(F)c1)N[C@H]1CC[C@H](CCNS(=O)(=O)c2cccc(Cl)c2)O[C@@H]1CO
inactive: all assays above

Cc1ccc(NC(=O)[C@H](C)NC(=O)C2CCN(C(=O)[C@@H](N)C(C)C)CC2)cc1
inactive: all assays above

COc1ccccc1-c1cnc2c(c1)C(=O)N([C@H](C)CO)C[C@@H](C)[C@H](CN(C)Cc1cncnc1)O2
inactive: all assays above

C[C@H]1CN([C@@H](C)CO)C(=O)Cc2cc(NC(=O)CCCCCC(=O)Nc3ccccc3N)ccc2O[C@H]1CN(C)C(=O)Nc1ccccc1
inactive: all assays above

N#Cc1ccc(-c2ccc3c(c2)[C@@H]2[C@@H](CCN2C(=O)Cc2ccccc2)[C@@H](CO)N3)cc1
inactive: all assays above

COc1ccc(CNC(=O)C[C@H]2CC[C@H]3[C@@H](COc4ccc(NC(=O)C5CC5)cc4C(=O)N3C)O2)cc1
inactive: all assays above

COc1ccc(-n2cc(CNCCc3nc(C)cc(C)n3)c(-c3ccccc3Cl)n2)cc1
inactive: all assays above

CO[C@H]1CN(C)C(=O)c2ccc(NC(=O)C3CC3)cc2OC[C@@H](C)N(Cc2ccc(F)cc2)C[C@@H]1C
inactive: all assays above

Cc1cc(C)c(NC(=O)C2CCCN2C)c(C)c1 (stereo not drawn)
inactive: all assays above

COc1ccccc1C(=O)N1C[C@H]2[C@@H](c3ccccc31)[C@@H](CO)N2C(=O)Cc1ccccc1
inactive: all assays above

O=C(C[C@@H]1CC[C@H]2[C@@H](COC[C@H](O)CN2Cc2ccccc2F)O1)NC1CCC1
inactive: all assays above

CN1C(=O)c2cc(NS(C)(=O)=O)ccc2OC[C@@H]2O[C@@H](CC(=O)O)CC[C@@H]21
inactive: all assays above
